UHRF1 MBD2 ctr = human UHRF1 methylated DNA binding inhibitors; AID 687016; UHRF1 binding to methylated oligo, TR-FRET; inhibition, % at 4.4 µM; 370,000 compounds, 0.75% hits; in the data active means inhibition above about 21%;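 further: UHRF1 SRA domain binding a hemimethylated CpG hairpin DNA probe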
MBD2 DNA inh = blocks human MBD2 binding to methylated DNA | Q9UBB5 | TR-FRET, MBD2 binding to methylated oligonucleotide | inhibition, % at 4.4 µM | 370,000 compounds, 0.31% hits; in the data active means inhibition above about 13%
ABHD5 PLIN5 PPI = inhibitors of human ABHD5-perilipin-5 interaction | 360,000 compounds, 0.78% hits | inhibition, % at 4 µM | Q00G26+Q8WTS1 | Split G. princeps luciferase complementation, luminescence, 4 h;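 active means inhibition above the mean inhibition across every tested compound plus 3 SD, cut at about 22% in these data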
rCAG RNA binder = binds r(CAG) RNA repeats. AID 651821. inhibition, % at 3 µM. 370,000 compounds, 1.3% hits. r(CAG) RNA repeat, TO-PRO-1 dye displacement fluorescence;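 active means inhibition above the plate cutoff, the mean of all test compounds on that plate plus 3 SD, cut at about 35% in these data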;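 further: higher means more dye released from RNA so lower well fluorescence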
LEDGF integ inh = blocks HIV-1 LEDGF/p75-dependent DNA integration | TR-FRET IN-LEDGF/p75 DNA integration, Eu/Cy5 | AID 743269 | 370,000 compounds, 0.64% hits | inhibition, % at 3.7 µM;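 active means inhibition above the screen-wide mean plus 3 SD, cut at about 13% in these data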;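 further: signal is the Cy5 over europium emission ratio at 671 and 618 nm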
PRMT1 inh = PRMT1 (human) inhibition, primary screen; 370,000 compounds, 1.3% hits; inhibition, % at 2.79 µM; recombinant PRMT1, activity-based probe fluorescence polarization;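 active means inhibition above about 21% made by adding two undisclosed values, limit read from the data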
Target sequence (Q99873 whole entry, looked up): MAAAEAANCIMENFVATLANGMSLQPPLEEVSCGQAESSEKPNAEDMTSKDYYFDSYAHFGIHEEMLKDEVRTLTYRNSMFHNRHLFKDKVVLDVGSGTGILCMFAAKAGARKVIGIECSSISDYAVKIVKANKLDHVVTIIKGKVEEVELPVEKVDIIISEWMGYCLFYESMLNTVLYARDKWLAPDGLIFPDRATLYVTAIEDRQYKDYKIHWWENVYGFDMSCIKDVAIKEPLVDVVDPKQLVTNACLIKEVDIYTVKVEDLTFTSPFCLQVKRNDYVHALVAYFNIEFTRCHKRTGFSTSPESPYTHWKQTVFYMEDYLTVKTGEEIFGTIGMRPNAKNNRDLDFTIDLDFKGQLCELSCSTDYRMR
rCAG binder conf = r(CAG) RNA repeat binding, confirmation; 4,300 compounds, 70% hits; inhibition, % at 3 µM; AID 652065; TO-PRO-1 dye displacement fluorescence; shares compounds with rCAG RNA binder;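 active means inhibition above a per-plate cutoff, the mean inhibition of sample wells plus 3 SD, cut at about 35% in these data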;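 further: loss of TO-PRO-1 fluorescence as compound displaces dye from 1x1 AA loop RNA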
dCAG dye counter = disrupts DNA CAG TO-PRO-1 complex, flagging rCAG hits | d(CAG) DNA oligo TO-PRO-1 dye displacement, fluorescence | 4,300 compounds, 94% hits | AID 652068 | shares compounds with rCAG RNA binder | inhibition, % at 3 µM;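 active means inhibition above its plate's cutoff, the mean test-well inhibition plus 3 SD, cut at about 4.8% in these data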;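 further: hits displace the dye from DNA and so lower well fluorescence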
dCAG dye DR = DNA CAG dye complex inhibition, dose response counter-screen; shares compounds with rCAG RNA binder; DNA CAG/GTC duplex TO-PRO-1 dye displacement fluorescence; IC50, µM; 250 compounds, 20% hits; in the data active means IC50 below about 10 µM
A number is an active result; n = inactive; x = no result given. Hits are enriched below; roughly 4.1% of the tested compounds scored in any of these assays.

SMILES	UHRF1 MBD2 ctr	MBD2 DNA inh	ABHD5 PLIN5 PPI	rCAG RNA binder	LEDGF integ inh	PRMT1 inh	rCAG binder conf	dCAG dye counter	others
Cc1cc(NS(=O)(=O)c2ccc(NC(=O)/C=C/c3c(F)cccc3Cl)cc2)no1	n	n	n	63	n	n	51	19
CC(C)(C)[C@@H]1CCC(=O)N(CC[C@H](Sc2ccccc2)c2ccccc2)CC1	n	n	n	n	n	n	x	x
COC(=O)CSc1nnc([C@H](Cc2ccccc2)NC(=O)OC(C)(C)C)o1	n	n	n	n	n	n	x	x
N#Cc1c(SCC(=O)O)nc(N2CCCCC2)c2c1CCCC2	n	n	n	34.6	n	n	n	7.1
Nn1c(SCC(=O)NCCC2=CCCCC2)nnc1-c1cccnc1	n	n	n	n	n	n	x	x
COc1ccccc1NC(=O)Cc1cccc2ccccc12	n	n	n	n	n	n	x	x
C#CCOCCOCCOCCNc1nc(N2CCN(C(=O)[C@H]([C@@H](C)CC)n3cc(CCCN=C(N)N)nn3)CC2)nc(N2CCN(C(=O)[C@H](CCCCN)n3cc(CCC(=O)O)nn3)CC2)n1	n	n	n	n	n	n	x	x
CCOC(=O)c1c(C)oc2c1cc(NS(=O)(=O)c1ccc(C(=O)O)cc1)c1ccccc12	n	n	n	66.5	n	n	54.8	19.6
CC(=Cc1ccccc1)C=C1SC(=S)N(CCCC(=O)Nc2ccc(C(=O)O)c(O)c2)C1=O	n	n	n	93	n	n	92	76
O=C(OCC#CCSc1nnc(-c2cccc3ccccc23)o1)c1ccc(SC(F)(F)F)cc1	n	n	x	x	n	n	x	x
C[C@H]1[C@@H](N)CC[C@@]23CCCN2C(=O)CCC[C@@H]13	n	n	x	x	n	n	x	x
NC(=O)C1CCN(c2nc(-c3ccc(Oc4ccccc4)cc3)cs2)CC1	n	n	x	x	n	n	x	x
CC(=O)Nc1ccc(C=NNc2ccc(S(=O)(=O)Nc3ccccc3C(=O)O)cc2[N+](=O)[O-])cc1	n	n	n	88.5	n	n	91.8	73.7
CO[C@H]1C=CO[C@@]2(C)Oc3c(C)c(O)c4c(O)c(c(C=NN5CCN(C)CC5)c(O)c4c3C2=O)NC(=O)C(C)=CC=C[C@H](C)[C@H](O)[C@@H](C)[C@@H](O)[C@@H](C)[C@H](OC(C)=O)[C@@H]1C	n	n	n	78	n	n	79	49
CN(Cc1ccccc1)S(=O)(=O)c1cccc(C(=O)OCC2CCCCC2)c1	n	n	x	n	n	n	x	x
COC(=O)[C@]12C[C@H](CC(=O)NCc3cccc(C(F)(F)F)c3)C(=O)N(CCc3ccc(OC)c(OC)c3)C1=C[C@H](COCc1ccccc1)O[C@@H]2C	n	n	x	n	n	n	x	x
CC1=C(C(=O)OC(C)C)C(c2ccc(Cl)cc2)n2c(sc(=Cc3ccc(OCC(=O)O)cc3)c2=O)=N1 (configuration not stated)	n	n	n	42	n	n	64	30	dCAG dye DR=n
Cc1noc(NS(=O)(=O)c2ccc(NC(=O)c3ccccc3NS(=O)(=O)c3ccc(F)cc3)cc2)c1C	n	n	n	68	n	n	56	21
O=[N+]([O-])c1ccc(Cl)c(S(=O)(=O)Nc2ccc(-c3ccc(N4CCCC4)nn3)cc2)c1	n	n	n	47.1	n	n	39.3	11.6
COc1cccc(C2C(C(=O)c3cc4ccccc4o3)=C(O)C(=O)N2c2cc(C)on2)c1OC (configuration not stated)	n	n	n	51	n	n	45	12
S=C1NCCOc2ccccc21	n	n	x	n	n	n	x	x
Cc1ccc(O)c(C(=O)c2cc(C#N)c(=O)n(-c3c(C)n(C)n(-c4ccccc4)c3=O)c2)c1	n	n	n	n	n	n	x	x
O=C(CCN1C(=O)/C(=C/c2cccs2)SC1=S)Nc1cccc(C(=O)O)c1	n	n	n	60	n	n	52	18
COc1ccc(-c2csc(NC(=O)c3ccccc3Br)c2C(=O)O)cc1	n	n	n	54.6	n	n	36.5	10.4
O=C(O)CC1S/C(=N/N=C/c2ccc(-c3ccc(Cl)c([N+](=O)[O-])c3)o2)NC1=O (configuration not stated)	n	n	n	35	n	n	n	8.0
SMILES	UHRF1 MBD2 ctr	MBD2 DNA inh	ABHD5 PLIN5 PPI	rCAG RNA binder	LEDGF integ inh	PRMT1 inh	rCAG binder conf	dCAG dye counter	others
O=C(CCCN1C(=O)/C(=C/c2cccs2)SC1=S)Nc1cccc(C(=O)O)c1	n	n	n	n	n	n	x	x
O=C(Cc1ccc(Cl)cc1)Nc1ccc(S(=O)(=O)Nc2cnc3ccccc3n2)cc1	n	n	n	63	n	n	59	23
Cc1ccc(S(=O)(=O)NC(=O)C2(C)CCN2C(=O)C2(c3ccc(Cl)cc3)CCC2)cc1 (configuration not stated)	n	n	n	42.5	n	n	38.7	10.0
Cc1cc(C)c2nc(NNC(=O)c3cc(=O)c4ccccc4o3)sc2c1	n	n	n	73	n	n	82	49
COc1ccccc1NC(=O)c1ccccc1Nc1ccccc1	n	n	n	n	n	n	x	x
O=C(O)c1ccc(N/N=C/c2cc3ccccc3nc2Cl)cc1	n	n	n	n	n	n	x	x
CCC(C)n1c(NC(=O)c2ccccc2)c(C#N)c2nc3ccccc3nc21 (configuration not stated)	n	n	n	38	28	n	68	31
Oc1cccc(N2CCN(c3cccc(O)c3)CC2)c1	n	n	x	n	n	n	x	x
O=C(Nc1c(-c2ccccc2)[nH][nH]c1=O)c1ccc(-c2ccccc2)cc1	n	n	n	n	n	n	x	x
C#CCOCCOCCOCCNc1nc(N2CCN(C(=O)CCCCCCCCCCNC(=O)[C@H](CCCCN)n3cc(CCCC(=O)O)nn3)CC2)nc(N2CCN(C(=O)CCCCCCCCCCNC(=O)[C@H](CCCCN)n3cc(CCCC(=O)O)nn3)CC2)n1	x	x	n	x	x	x	x	x
O=C(Nc1ccccc1C(=O)O)c1ccc(Br)c(S(=O)(=O)NCc2ccccc2)c1	n	n	n	73	n	n	61	22
CCCCOC(=O)Nc1ccc(S(=O)(=O)Nc2ccc([N+](=O)[O-])cc2)cc1	n	n	n	51	n	n	n	9.9
Cc1cc(NS(=O)(=O)c2ccc(NC(=O)/C=C/c3c(F)cccc3Cl)cc2)nc(C)n1	n	n	n	43	n	n	n	8.7
CCCCCCCCN1C(=O)[C@@H](CC(=O)N2CCN(C(=O)c3ccco3)CC2)C[C@@]2(C(=O)OC)C1=C[C@H](C(C)C)O[C@@H]2C1CC1	n	n	x	n	n	n	x	x
CC(C)=CCc1cc(-c2oc3cc(O)cc(O)c3c(=O)c2O)ccc1O	n	n	n	44	n	n	52	25
C[C@@H]1CN([C@@H](C)CO)C(=O)CCCn2cc(nn2)CO[C@H]1CN(C)C(=O)Nc1cccc(C(F)(F)F)c1	n	n	x	n	n	n	x	x
Clc1ccc(Nc2nnc(-c3ccc4c(c3)OCO4)o2)cc1	n	n	x	n	n	n	x	x
CCOc1ccc(-n2c(O)c(/C=N/NC(=O)C3COc4ccccc4O3)c3ccccc3c2=O)cc1 (configuration not stated)	n	n	n	76	n	n	74	37
CC(C)[C@@H](C)/C=C/[C@@H](C)[C@H]1CC[C@@H]2[C@]1(C)CCC1[C@]23C=C[C@]2(C[C@@H](O)CC[C@]12C)N(c1cnccn1)O3 (some centres not stated)	n	n	x	n	n	n	x	x

Screening data deposited in PubChem BioAssay by The Scripps Research Institute Molecular Screening Center.
